Inconclusive results are not listed. Calls of active or inactive are those of the source. Unless noted, calls come from the whole dose curve; as a rule, active = well fitted curve in the direction sought with a large enough effect in the repeat runs; inconclusive = weak or mixed curves; inactive = no such curve, though single readings can be large; an effect the other way counts as inactive or inconclusive.
Key:
[1] = molecular target: Estrogen receptor (Homo sapiens) (UniProt P03372); assay: qHTS assay to identify small molecule antagonists of the estrogen receptor alpha (ER-alpha) signaling pathway (AID 743069; active = well fitted curve in the direction sought with a large enough effect in the signal ratio in the repeat runs, not every such curve was filed as active; the % refers to the signal ratio)
Summary of the method: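 ER-alpha-UAS-bla GripTite HEK293 line; 2% charcoal-stripped FBS overnight; plated, 4 hr 37C/5% CO2; cpd in DMSO + 17beta-estradiol, 18 hr 37C; LiveBLAzer B/G FRET substrate 2 hr RT; fluorescence intensity.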

[2] = qHTS assay to identify small molecule antagonists of the estrogen receptor alpha (ER-alpha) signaling pathway - cell viability counter screen (AID 743074; calls by dose curve;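 note: HEK293 cells carrying ER-alpha-UAS-bla reporter stimulated with 17beta-estradiol; nearly all actives have a fitted effect of over 45% in size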)
[3] = molecular target: Estrogen receptor (Homo sapiens) (UniProt P03372); assay: qHTS assay to identify small molecule agonists of the estrogen receptor alpha (ER-alpha) signaling pathway (AID 743075; calls by dose curve;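 note: HEK293 GripTite cells with ER-alpha and UAS-driven beta-lactamase reporter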)
[4] = molecular target: Estrogen receptor (Homo sapiens) (UniProt P03372); assay: qHTS assay to identify small molecule agonists of the estrogen receptor alpha (ER-alpha) signaling pathway using the BG1 cell line (AID 743079); note: nearly all actives have a fitted effect of over 20% in size
[5] = qHTS assay to identify small molecule antagonists of the estrogen receptor alpha (ER-alpha) signaling pathway using the BG1 cell line (AID 743080; calls by dose curve;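 note: BG1 cells stimulated with 17beta-estradiol alongside compound; series mostly up to about 70 µM; nearly all actives have a fitted effect of over 25% in size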)
Summary of the method: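 Quantitative HTS on the Tox21 10K library: BG1 cells with endogenous ER-alpha and ERE-luciferase reporter, 17beta-estradiol stimulation, 21.5 h compound exposure, luminescence endpoint with parallel fluorescence cytotoxicity counter-read.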

[6] = qHTS assay to identify small molecule antagonists of the estrogen receptor alpha (ER-alpha) signaling pathway using the BG1 cell line - cell viability counter screen (AID 743081);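 note: compound given together with 17beta-estradiol as the ER stimulus; series mostly up to about 70 µM; nearly all actives have a fitted effect of over 45% in size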
Aromatase (Homo sapiens) = Aromatase (Homo sapiens) (UniProt P11511); assay: qHTS assay to identify aromatase inhibitors (AID 743083); note: series mostly up to about 70 µM; nearly all actives have a fitted effect of over 55% in size
[7] = qHTS assay to identify aromatase inhibitors - cell viability counter screen (AID 743084);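 note: cells stimulated with testosterone during compound exposure; nearly all actives have a fitted effect of over 55% in size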
[8] = molecular target: Aryl hydrocarbon receptor (Homo sapiens) (UniProt P35869); assay: qHTS assay to identify small molecule that activate the aryl hydrocarbon receptor (AhR) signaling pathway (AID 743085);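 note: HG2L7.5c1 human HepG2 liver cells with stably integrated DRE-driven firefly reporter; series mostly up to about 70 µM; nearly all actives have a fitted effect of over 15% in size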
Summary of the method: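 24 h compound exposure, 37C, HepG2-derived HG2L7.5c1 cells with DRE-responsive luciferase. Readouts: fluorescence viability, then luminescence at room temperature after 30 min.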

[9] = qHTS assay to identify small molecule that activate the aryl hydrocarbon receptor (AhR) signaling pathway - cell viability counter screen (AID 743086);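 note: HepG2 liver cells carrying the AhR DRE luciferase reporter; series mostly up to about 70 µM; nearly all actives have a fitted effect of over 45% in size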
Summary of the method: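 Cytotoxicity counter screen: CellTiter-Fluor signal (30 min, 37 C) in 4000 HepG2 cells/well carrying the DRE-luciferase reporter, following 24 h compound exposure at 37 C.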

[10] = qHTS assay to identify small molecule antagonists of the peroxisome proliferator-activated receptor gamma (PPARg) signaling pathway - cell viability counter screen (AID 743194); note: nearly all actives have a fitted effect of over 55% in size
Summary of the method: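 Viability was measured as CellTiter-Glo luminescence in GeneBLAzer PPARg UAS-bla HEK293H cells. These cells had been exposed 17 h at 37 C to compounds together with rosiglitazone at 50 nM final, with the beta-lactamase readout taken in the same wells.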

[11] = qHTS assay for small molecule agonists of the antioxidant response element (ARE) signaling pathway (AID 743202; active = well fitted activation curve with a large enough effect in the signal ratio in the repeat runs, not every such curve was filed as active; the % refers to the signal ratio; note: potency is the fitted concentration of half-maximal effect)
Summary of the method: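 Quantitative high-throughput format in HepG2 cells bearing an integrated ARE-beta-lactamase reporter. Compound exposure lasted 16 h at 37 C, and fluorescence was read 2 h after adding LiveBLAzer B/G substrate at room temperature.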

[12] = qHTS assay for small molecule activators of the heat shock response signaling pathway - cell viability counter screen (AID 743209); note: nearly all actives have a fitted effect of over 50% in size
Summary of the method: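 Readout: CellTiter-Glo luminescence, 30 min at room temperature. System: HSE-bla HeLa cells, 1500/well, plated overnight. Treatment: compounds in DMSO, 5 h at 37 C.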

[13] = qHTS assay for small molecule activators of the heat shock response signaling pathway (AID 743210; active = well fitted activation curve with a large enough effect in the signal ratio in the repeat runs, with a control signal flat, not every such curve was filed as active; the % refers to the signal ratio;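 note: HeLa cells with beta-lactamase reporter driven by heat shock elements; series mostly up to about 63 µM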)
Summary of the method: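 HeLa HSE-bla cells, overnight plating; cpd in DMSO 5 h, 37 C; LiveBLAzer B/G FRET substrate 2.5 h RT; fluorescence intensity read.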

[14] = molecular target: Peroxisome proliferator-activated receptor gamma (Homo sapiens) (UniProt P37231); assay: qHTS assay to identify small molecule antagonists of the peroxisome proliferator-activated receptor gamma (PPARg) signaling pathway (AID 743191; calls by dose curve; note: series mostly up to about 63 µM; nearly all actives have a fitted effect of over 30% in size)
Summary of the method: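 Beta-lactamase reporter under UAS control in HEK293H PPARg-bla cells; compound treatment 17 h at 37C. Read-out: fluorescence intensity after 1 h room-temperature incubation with LiveBLAzer B/G FRET substrate.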

[15] = qHTS assay for small molecule agonists of the antioxidant response element (ARE) signaling pathway - cell viability counter screen (AID 743203; calls by dose curve; note: nearly all actives have a fitted effect of over 55% in size)
Summary of the method: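 Following 16 hrs of compound treatment at 37C, HepG2 cells with an ARE-controlled beta-lactamase gene were lysed with CellTiter-Glo. Luminescence was read after 30 min at room temperature.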

[16] = qHTS assay to identify small molecule antagonists of the thyroid receptor (TR) signaling pathway (AID 743065); note: nearly all actives have a fitted effect of over 55% in size; note: potency is the fitted concentration of half-maximal effect; for activity, negative = inhibition: series mostly up to about 70 µM
Summary of the method: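 Antagonism measured as loss of luciferase signal in GH3 cells stably carrying a TRE-luciferase reporter, co-treated with compound and T3 (1 nM final) for 23.5 h at 37 C. Viability was read in the same well by CellTiter-Fluor.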

[17] = test system: thyroid hormone receptor (rat, GH3 cells); assay: qHTS assay to identify small molecule agonists of the thyroid receptor (TR) signaling pathway (AID 743066; calls by dose curve)
[18] = molecular target: Peroxisome proliferator-activated receptor gamma (Homo sapiens) (UniProt P37231); assay: qHTS assay to identify small molecule agonists of the peroxisome proliferator-activated receptor gamma (PPARg) signaling pathway (AID 743094; active = well fitted activation curve with a large enough effect in the signal ratio in the repeat runs, not every such curve was filed as active; the % refers to the signal ratio)
Summary of the method: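 Compounds dissolved in DMSO were added to PPARg UAS-bla HEK293H cells for 17 h at 37C, and reporter expression was quantified by fluorescence intensity after 1 h with LiveBLAzer B/G FRET substrate.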
% is set by controls: 0 for no effect and ±100 for the full control effect.

Peroxisome proliferator-activated receptor gamma (Homo sapiens), sequence (P37231 whole entry, looked up): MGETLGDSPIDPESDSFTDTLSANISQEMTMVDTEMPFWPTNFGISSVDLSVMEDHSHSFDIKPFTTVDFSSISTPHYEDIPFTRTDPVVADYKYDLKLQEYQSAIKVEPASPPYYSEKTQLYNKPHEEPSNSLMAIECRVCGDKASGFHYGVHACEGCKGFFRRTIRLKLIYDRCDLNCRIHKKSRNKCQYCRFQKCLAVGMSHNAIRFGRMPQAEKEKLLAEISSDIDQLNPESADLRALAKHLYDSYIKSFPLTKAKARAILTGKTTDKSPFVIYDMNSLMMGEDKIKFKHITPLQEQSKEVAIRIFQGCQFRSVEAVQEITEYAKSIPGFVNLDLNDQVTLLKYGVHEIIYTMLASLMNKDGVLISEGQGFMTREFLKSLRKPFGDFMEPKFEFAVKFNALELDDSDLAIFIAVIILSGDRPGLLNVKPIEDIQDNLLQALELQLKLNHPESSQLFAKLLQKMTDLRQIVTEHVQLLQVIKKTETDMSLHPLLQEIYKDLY
Aromatase (Homo sapiens), sequence (P11511 whole entry, looked up): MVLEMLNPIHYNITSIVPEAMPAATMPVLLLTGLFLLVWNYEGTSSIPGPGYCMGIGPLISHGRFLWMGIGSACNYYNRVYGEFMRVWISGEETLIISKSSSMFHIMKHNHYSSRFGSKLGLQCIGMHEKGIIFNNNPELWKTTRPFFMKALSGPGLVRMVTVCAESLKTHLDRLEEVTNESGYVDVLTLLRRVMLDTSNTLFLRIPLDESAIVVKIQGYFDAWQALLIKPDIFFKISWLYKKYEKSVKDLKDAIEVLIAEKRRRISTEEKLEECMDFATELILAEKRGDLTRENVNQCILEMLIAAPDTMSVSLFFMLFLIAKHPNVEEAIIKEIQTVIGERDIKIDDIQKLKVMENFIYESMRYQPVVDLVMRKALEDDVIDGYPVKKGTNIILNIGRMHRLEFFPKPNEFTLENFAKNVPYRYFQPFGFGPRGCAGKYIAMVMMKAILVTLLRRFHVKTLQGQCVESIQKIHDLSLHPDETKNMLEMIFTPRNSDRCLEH
Aryl hydrocarbon receptor (Homo sapiens), sequence (P35869 whole entry, looked up): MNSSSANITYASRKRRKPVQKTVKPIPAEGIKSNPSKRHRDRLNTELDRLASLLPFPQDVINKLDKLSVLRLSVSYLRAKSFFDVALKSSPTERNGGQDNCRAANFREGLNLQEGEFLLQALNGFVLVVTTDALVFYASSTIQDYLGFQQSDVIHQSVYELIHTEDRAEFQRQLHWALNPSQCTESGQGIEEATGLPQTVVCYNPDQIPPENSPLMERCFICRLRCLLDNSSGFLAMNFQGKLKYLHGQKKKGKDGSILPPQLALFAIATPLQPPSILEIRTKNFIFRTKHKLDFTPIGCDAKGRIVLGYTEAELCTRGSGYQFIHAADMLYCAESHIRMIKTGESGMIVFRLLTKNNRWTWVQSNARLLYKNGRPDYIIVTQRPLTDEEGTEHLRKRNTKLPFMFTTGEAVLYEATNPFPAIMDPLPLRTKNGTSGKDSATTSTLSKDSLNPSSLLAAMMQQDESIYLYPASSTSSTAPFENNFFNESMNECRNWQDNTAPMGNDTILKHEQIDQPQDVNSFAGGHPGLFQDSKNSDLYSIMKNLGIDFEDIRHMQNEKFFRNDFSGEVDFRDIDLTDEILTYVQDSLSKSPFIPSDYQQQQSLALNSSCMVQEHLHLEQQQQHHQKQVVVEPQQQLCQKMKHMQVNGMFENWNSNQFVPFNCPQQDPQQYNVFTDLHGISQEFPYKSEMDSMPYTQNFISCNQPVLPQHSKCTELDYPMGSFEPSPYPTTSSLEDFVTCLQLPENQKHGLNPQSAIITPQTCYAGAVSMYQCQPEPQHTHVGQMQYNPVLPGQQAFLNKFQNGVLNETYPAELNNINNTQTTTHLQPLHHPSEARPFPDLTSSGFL
Estrogen receptor (Homo sapiens), sequence (P03372 whole entry, looked up): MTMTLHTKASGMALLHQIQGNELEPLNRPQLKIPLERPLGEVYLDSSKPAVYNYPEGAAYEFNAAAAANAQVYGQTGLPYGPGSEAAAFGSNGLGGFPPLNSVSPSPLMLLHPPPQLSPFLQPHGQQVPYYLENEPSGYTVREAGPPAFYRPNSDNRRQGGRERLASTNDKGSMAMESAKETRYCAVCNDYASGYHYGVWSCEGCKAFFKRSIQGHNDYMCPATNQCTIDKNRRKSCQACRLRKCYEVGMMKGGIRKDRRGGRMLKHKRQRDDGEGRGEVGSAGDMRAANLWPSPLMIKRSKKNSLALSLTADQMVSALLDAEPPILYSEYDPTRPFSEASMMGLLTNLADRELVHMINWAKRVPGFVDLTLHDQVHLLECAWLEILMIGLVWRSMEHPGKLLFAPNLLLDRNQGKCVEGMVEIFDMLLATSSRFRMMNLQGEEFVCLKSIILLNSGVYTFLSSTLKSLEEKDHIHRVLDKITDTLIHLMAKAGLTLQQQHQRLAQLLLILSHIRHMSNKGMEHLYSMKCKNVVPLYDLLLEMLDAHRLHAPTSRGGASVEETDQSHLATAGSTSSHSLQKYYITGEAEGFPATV

CC(C)(CO)C(O)C(=O)NCCCO (stereo not drawn)
inactive: outcome [1] | outcome [2] | Potency [3] | Potency [4] | outcome [5] | Potency [6] | outcome (Aromatase (Homo sapiens)) | Potency [7] | Potency [8] | Potency [9] | outcome [10] | Potency [11] | Potency [12] | outcome [13]

COC(=O)CCCCC(CCSS/C(CCO)=C(\C)N(C=O)Cc1cnc(C)nc1N)SC(C)=O (stereo not drawn)
inactive: outcome [14] | outcome [10] | outcome [15] | Potency [12] | outcome [13]

CCN1CCCC1CN (stereo not drawn)
inactive: outcome [14] | outcome [10] | outcome [15] | Potency [12]

CCC(=O)Oc1ccc2c(c1)CC[C@@H]1[C@@H]2CC[C@@]2(C)[C@H]1C[C@@H](OC(=O)CC)[C@@H]2OC(=O)CC
inactive: outcome [14] | outcome [10] | Potency [11] | outcome [15] | Potency [12]

O=C1c2ccccc2C(=O)c2cc(Cl)ccc21
inactive: activity, negative = inhibition [16] 31.6% [at 8.44 µM] | activation [17] 1.1% [at 8.08 µM] | activity, negative = inhibition [1] -4.44% [at 6.71 µM] | activity, negative = cytotoxicity [2] -11.1% [at 6.72 µM] | activation [3] -3.38% [at 6.71 µM] | activity change, negative = inhibition [5] 1.09% [at 8.47 µM] | activity change, negative = cytotoxicity [6] 5.98% [at 8.47 µM] | activity, negative = inhibition (Aromatase (Homo sapiens)) 23.3% [at 8.47 µM] | activity change, negative = cytotoxicity [7] 7.6% [at 8.47 µM] | viability change, negative = cytotoxic [9] 10.5% [at 8.47 µM] | activity change, negative = cytotoxicity [10] 2.72% [at 5.95 µM] | activation [11] -9.26% [at 8.36 µM] | viability change, negative = cytotoxic [15] -3.86% [at 8.36 µM] | activity change, negative = cytotoxicity [12] 2.51% [at 5.95 µM] | activation [13] -0.0238% [at 5.95 µM]

Cn1c(=O)c2[nH]c(Br)nc2n(C)c1=O
active: Potency [16] 26.6 µM
inactive: outcome [17] | outcome [2] | Potency [6] | outcome (Aromatase (Homo sapiens)) | Potency [7] | Potency [9] | Potency [18] | outcome [10] | Potency [11] | outcome [15] | Potency [12] | outcome [13]

COc1cc2c(cc1OC)CN(C(=O)[C@H](C)N[C@@H](CCc1ccccc1)C(=O)O)[C@H](C(=O)O)C2
inactive: outcome [10] | Potency [11] | outcome [15] | Potency [12] | outcome [13]

O=C(Cl)c1ccccc1[N+](=O)[O-]
inactive: Potency [16] | outcome [17] | outcome [2] | Potency [6] | outcome (Aromatase (Homo sapiens)) | Potency [7] | Potency [9] | outcome [14] | outcome [10] | Potency [11] | outcome [15] | Potency [12] | outcome [13]

OCC(O)CN1CCN(c2ccccc2)CC1 (stereo not drawn)
inactive: Potency [16] | outcome [17] | outcome [2] | Potency [6] | outcome (Aromatase (Homo sapiens)) | Potency [7] | Potency [8] | Potency [18] | outcome [14] | outcome [10] | Potency [11] | outcome [15] | outcome [13]

CCOC(CN1CCN(CC(C)C(=O)c2ccccc2)CC1)c1ccccc1 (stereo not drawn)
active: Potency [11] 10.3 µM
inactive: outcome [17] | outcome [2] | Potency [6] | Potency [7] | Potency [8] | outcome [10] | Potency [12] | outcome [13]

CC(C)NC(=O)c1ccc(C=O)cc1
inactive: outcome [10] | outcome [15] | outcome [13]

C/C(=C1\CCOC(=O)S1)N(C=O)Cc1cnc(C)nc1N
inactive: outcome [10] | outcome [15] | Potency [12] | outcome [13]

Reference: PubChem BioAssay (Tox21)
